These results are taken from PubChem BioAssay (Tox21).

SMILES strings stand for the structures. Where “and” joins values, the source holds several entries; their conditions need not be identical. Equal values may be shown once. Records with an inconclusive call do not appear. A structure can be active in one record and inactive in another. Calls of active or inactive are those of the source. Calls follow the shape of the dose curve; as a rule, active = well fitted cell-killing curve with a large enough effect in the repeat runs; inconclusive = weak or mixed curves; inactive = no such curve, though single readings can be large or run the other way.
Potency is read from the fitted curve at half-maximal effect.

This assay can be described thus: qHTS assay to identify small molecule agonists of the peroxisome proliferator-activated receptor delta (PPARd) signaling pathway - cell viability counter screen (AID 743211). Also: nearly all actives have a fitted effect of over 55% in size. The note with it: PPARd-bla HEK293H viability, CellTiter-Glo luminescence, 17 h; series mostly up to 62.6 µM. The source says:
U.S. Tox21 Program National Center for Advancing Translational Sciences [NCATS] NIH Chemical Genomics Center [NCGC] U.S. Environmental Protection Agency [EPA] National Institutes of Environmental Health Sciences [NIEHS] National Toxicology Program [NTP] U.S. Food and Drug Administration [FDA] Tox21 Assay Overview: The peroxisome proliferator-activated receptors (PPARs) are lipid-activated transcription factors of the nuclear receptor superfamily with three distinct subtypes namely PPAR alpha, PPAR delta (PPARd) and PPAR gamma. All these subtypes heterodimerizes with Retinoid X receptor (RXR) and have different physiological functions. […] To identify the compounds that activate PPAR-delta signaling, GeneBLAzer PPAR delta UAS-bla HEK293H cell line (Invitrogen, Carlsbad, CA, USA) containing a beta-lactamase reporter gene under the control of an Upstream Activator Sequence (UAS) was used to screen the Tox21 compound library. The cytotoxicity of the Tox21 compound library against the PPARd-bla cell line was tested in parallel by measuring the cell viability using CellTiter-Glo assay (Promega, Madison, WI) in the same wells.
Tox21 Assay Protocol Summary: PPARd-bla cells were dispensed at 3000 cells/6uL/well in 1536-well black wall/clear bottom plates using a Multidrop Combi (Thermo Fisher Scientific, Waltham, MA) dispenser. After the assay plates were incubated at 37 C and 5% CO2 for 5 h, 23 nL of compounds dissolved in DMSO, positive controls or DMSO only was transferred to the assay plate by a Pintool station (Kalypsys, San Diego, CA). The assay plates were incubated at 37C for 17 h. After 1 uL of LiveBLAzerTM B/G FRET substrate was added using a Bioraptr Flying Reagent Dispenser (FRD) workstation (Beckman Coulter, Indianapolis, IN, USA), the plates were incubated at room temperature for 2 h, and fluorescence intensity was measured by an Envision plate reader (PerkinElmer, Shelton, CT). For cell viability readout that measures cytotoxicity, 3 ul/well of CellTiter-Glo reagent was added into the assay plates using a Bioraptr FRD. After 30 min incubation at room temperature, the luminescence intensity in the plates was measured using a ViewLux plate reader (PerkinElmer).
For the compound `O=C(Nc1ccc(Cl)c(Cl)c1)c1cc(Cl)cc(Cl)c1O`, the Potency was 5.49 µM (active). The figure for `Oc1c(Br)cc(Br)c2cccnc12` is 2.98 µM (active); for `CCOC(=O)N1CCC(=C2c3ccc(Cl)cc3CCc3cccnc32)CC1` it is 27.5 µM (active) and 29.8 µM (active).

For the compound `CCc1cccc(C)c1`, the Potency entry is “inactive”. With `CO[C@H]1C=CO[C@@]2(C)Oc3c(C)c(O)c4c(O)c(cc(O)c4c3C2=O)NC(=O)/C(C)=C\C=C/[C@H](C)[C@H](O)[C@@H](C)[C@@H](O)[C@@H](C)[C@H](OC(C)=O)[C@@H]1C`, the Potency result was “inactive”. With `S=C(SSSSSSC(=S)N1CCCCC1)N1CCCCC1`, the Potency was 0.108 µM (active).

`CCN(CC)CCOc1ccc(C(O)(Cc2ccc(Cl)cc2)c2ccc(C)cc2)cc1` (stereo not given): the Potency was 10.6 µM (active). The figure for `CCCCCCCCCCCCCC[n+]1ccccc1` is 24.5 µM (active); for `CNC(=O)c1cc(Oc2ccc(NC(=O)Nc3ccc(Cl)c(C(F)(F)F)c3)cc2)ccn1` it is 15 µM (active). For the compound `CCCCCCCC/C=C\CCCCCCCC(=O)NCc1ccc(O)c(OC)c1`, the Potency was 23.7 µM (active). For the compound `COc1ccccc1OCCNCC(O)COc1cccc2[nH]c3ccccc3c12` (stereo not given), the Potency is 23.7 µM (active). Regarding `C[Si](C)(C)Cl`, the Potency result is “inactive”. Consider `CC1=C(/C=C/C(C)=C/C=C/C(C)=C\C=O)C(C)(C)CCC1`, for which the Potency is 41.3 µM (active).

Regarding `c1ccc(Nc2cccc3ccccc23)cc1`, the Potency entry is “inactive”. `NC1(c2ccc(-c3nc4ccn5c(=O)[nH]nc5c4cc3-c3ccccc3)cc2)CCC1`: the Potency is 26.6 µM (active).

Consider `O=C(O)Cc1ccc(OCCNC[C@H](O)c2ccccc2)cc1`, for which the Potency result is “inactive”. Take `COC(=O)CC#N`: the Potency result was “inactive”.

`CN(C)CCCN1c2ccccc2Sc2ccc(C(F)(F)F)cc21`: the Potency was 29.8 µM (active). Then `C=C[C@](C)(O)CC[C@@H]1[C@@]2(C)CCCC(C)(C)[C@@H]2CC[C@@]1(C)O`, with 54.9 µM (active).

As for `C=C1C(C)(C)[C@@]2(Cl)C(Cl)[C@]1(Cl)C(Cl)(Cl)C2(Cl)Cl` (stereo not given in full), the Potency is 38.2 µM (active).

Regarding `CCOC(=O)COc1ccc(C)cc1`, the Potency entry is “inactive”. On to `CCCCCCCCCCCCN(CCO)CCO`, for which the Potency was 38.7 µM (active). On to `CSc1ccc2c(c1)N(CCC1CCCCN1C)c1ccccc1S2` (stereo not given), for which the Potency result was “inactive and 9.44 µM (active)”. The entry for `O=C(c1ccccc1)c1cc(Cl)ccc1O` is “inactive”; for `CCCCCCCCCCCCCCNCCO` it is “inactive”; for `CCOC(=O)[C@@](C)(N)Cc1ccc(O)c(O)c1` it is “inactive”. As to `CC(C(O)c1ccccc1)N(C)CCOC(c1ccccc1)c1ccccc1` (stereo not given), the Potency was 29.8 µM (active).

In the case of `CCC1(c2cnc[nH]2)Cc2ccccc2C1`, the Potency result was “inactive”. For the compound `CC(=O)Oc1ccc(C2(c3ccc(OC(C)=O)cc3)Oc3ccccc3NC2=O)cc1`, the Potency entry was “inactive”. As for `O=C(O)CCCCCCC(=O)O`, the Potency entry is “inactive”. On to `S=P(N1CC1)(N1CC1)N1CC1`, for which the Potency result was “inactive”. The figure for `CCCCC(CC)COC(=O)c1ccc(O)cc1` (stereo not given) is 38.8 µM (active).

Take `COC(=O)CC(C)CCC=C(C)C` (stereo not given): the Potency result was “inactive”.

With `CC1(C)C(=O)N(Br)C(=O)N1Br`, the Potency entry is “inactive”.

Take `CC(C)=C1CC[C@@H](C)CC1=O`: the Potency entry was “inactive”. For `c1cc2c3c(c1)ccc1cccc(c13)C2`, the Potency was 56.1 µM (active). Then `COc1cc(C=C2CCC/C(=C\c3ccc(O)c(OC)c3)C2=O)ccc1O`, with 29.8 µM (active); and `CCCCCCCCCCOCC(O)CN` (stereo not given), with 26.6 µM (active). Take `Cc1cccc(Br)c1`: the Potency entry is “inactive”. In the case of `O=Nc1ccc(NO)cc1`, the Potency result was “inactive”.
